Pf growth 96h: P. falciparum growth inhibition at 96 hours; AID 504834; actives 6.9% (n = 320,000); Potency, µM (titrated, usually from 28.7 µM), most hits filed as inhibitors; P. falciparum luciferase reporter growth, 96 h
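Luminescence readout: decreased luciferase signal marks inhibited growth of reporter-expressing P. falciparum in infected red cells (2% hematocrit, 0.05% parasitemia final), exposed to compound two generations (96 h, 37 C, 5% CO2).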
Sm TGR inh: inhibitors of Schistosoma mansoni thioredoxin glutathione reductase. Q962Y6. purified TGR, DTNB reduction, TNB absorbance 405 nm. Potency, µM (top dose mostly 114 µM), most hits filed as inhibitors. actives 3% (n = 360,000). AID 485364; also: nearly all actives have a fitted effect of over 60% in size
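First, TGR (20 nM dispensed) and NADPH were mixed with compound. Second, a 15 min room-temperature incubation followed. Third, further NADPH and then DTNB were added to start the reaction. Finally, TNB absorbance was monitored kinetically.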
AmpC inh detg: inhibitors of E. coli AmpC beta-lactamase with detergent. AmpC hydrolysis of nitrocefin, absorbance 480 nm, 0.01% Triton. Potency, µM (series often up to 114 µM), actives largely listed as inhibitors. actives 0.041% (n = 370,000). AID 485294; also: nearly all actives have a fitted effect of over 25% in size
Target sequence (P00811 whole entry, looked up): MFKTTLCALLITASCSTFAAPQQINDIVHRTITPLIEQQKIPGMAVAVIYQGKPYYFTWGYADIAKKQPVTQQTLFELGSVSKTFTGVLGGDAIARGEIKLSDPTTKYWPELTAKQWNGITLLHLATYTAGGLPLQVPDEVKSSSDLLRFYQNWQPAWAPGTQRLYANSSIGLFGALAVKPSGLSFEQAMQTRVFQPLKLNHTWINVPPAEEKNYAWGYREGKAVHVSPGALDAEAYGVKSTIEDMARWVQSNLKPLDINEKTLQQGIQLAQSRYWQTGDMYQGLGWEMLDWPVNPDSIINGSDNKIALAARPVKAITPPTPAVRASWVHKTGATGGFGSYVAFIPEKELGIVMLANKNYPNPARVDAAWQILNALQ
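AmpC (5.3 nM in the dispensed reagent) in 20 mM phosphate pH 7.0 with 0.01% (detergent screen) or 0.0001% Triton X-100 was preincubated with compounds for 15 min at room temperature. Nitrocefin was then added from an 800 uM solution, and hydrolysis was followed at 480 nm.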
Pf growth 48h: inhibits P. falciparum growth in the first generation, 48 h. P. falciparum luciferase growth in erythrocytes, 48 h. Potency, µM (titrated, usually from 28.7 µM), most hits filed as inhibitors. actives 5.9% (n = 310,000). AID 504832
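Luminescence readout; reporter = integrated firefly luciferase in P. falciparum. RBC culture at 2% hematocrit, 0.1% parasitemia final, 37 C/5% CO2; decreased signal taken as growth inhibition.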
AmpC no deterg: inhibitors of E. coli AmpC beta-lactamase without detergent; AmpC nitrocefin hydrolysis, absorbance 480 nm, 0.0001% Triton; Potency, µM (titrated, usually from 57.1 µM), hits mostly inhibitors; actives 0.52% (n = 330,000); AID 485341; also: nearly all actives have a fitted effect of over 20% in size
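20 mM phosphate pH 7.0 + 0.01% (detergent screen) or 0.0001% Triton X-100; 5.3 nM AmpC reagent; cpd preinc 15 min RT; nitrocefin (800 uM stock) to start; A480 q20 s × 4 min; Activity was normalised to no-enzyme and no-compound control wells.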
SARS PLP yeast: inhibitors of SARS-CoV papain-like protease in yeast; S. cerevisiae expressing SARS-CoV PLpro, growth rescue; actives 0.19% (n = 330,000); AID 485353; Potency, µM (top dose mostly 32.9 µM), actives largely listed as activators; calls by dose curve; also: nearly all actives have a fitted effect of over 55% in size
Of the large screens only hits and unclear results are named; the others gave an inactive call. The list is not random: actives were taken first. Their share in the collection is about 12%. Unless noted, calls follow the shape of the dose curve; as a rule, active = well fitted curve in the direction sought with a large enough effect; inconclusive = small, poorly fitted or top-dose-only effect, or another doubt; inactive = no such curve, though single readings can be large; an effect the other way counts as inactive or inconclusive.

CC(C)(C)c1nc2ccc(NS(=O)(=O)c3ccc(F)c(F)c3F)cc2[nH]1	Pf growth 48h inconclusive
CCn1c(SCC(=O)Nc2ccccc2F)nnc1-c1ccoc1C	Pf growth 96h inconclusive
CCOC(=O)COc1cc(-n2c(=S)[nH]c3ccccc3c2=O)c(Cl)cc1Cl	AmpC inh detg inconclusive, Pf growth 48h inconclusive, AmpC no deterg 17.8µM
CCOC(=O)c1ccc(NC(=O)COc2ccccc2CNC2CCCC2)cc1	Pf growth 48h 4.7µM
CCCCN(Cc1cc2cc(OC)ccc2[nH]c1=O)S(=O)(=O)c1ccc(C)cc1	AmpC inh detg inconclusive, Pf growth 48h inconclusive
COc1cc(NC(=O)c2nnn(CC(=O)Nc3ccccc3)c2N)cc(OC)c1	none (no result: Pf growth 96h, Pf growth 48h, AmpC no deterg, SARS PLP yeast)
Cc1nc2c(cc1NC(=O)c1ccccc1)nc(C)n2Cc1ccccc1	Pf growth 96h 12µM
Cc1ccc(Nc2cc(C)nc(N3CCOCC3)n2)cc1	none
Cc1cccc(NC(=O)C2CCCN(S(=O)(=O)c3cccc4nsnc34)C2)c1 (centres undefined)	Pf growth 96h 8.28µM (no result: Pf growth 48h)
COc1cc(C(=O)NNC(=O)c2ccccc2OCc2c(C)noc2C)cc(OC)c1OC	AmpC inh detg inconclusive, Pf growth 48h inconclusive
COc1cc(OC)cc(C(=O)NCC(=O)N2CCN(c3ccc(O)cc3)CC2)c1	Pf growth 96h inconclusive, Sm TGR inh inconclusive, AmpC inh detg inconclusive
N#C/C(=C\c1ccc(-c2ccc(C(=O)O)cc2)o1)C(=O)Nc1ccccc1C(=O)O	none (no result: Pf growth 96h, Pf growth 48h, AmpC no deterg, SARS PLP yeast)
Cc1c(C(=O)N/N=C/c2ccc(-c3ccccc3[N+](=O)[O-])o2)sc(N)c1C#N	Pf growth 96h inconclusive
NN1C(=O)/C(=C\c2ccco2)SC1=S	Sm TGR inh 11µM
COc1ccc2c(c1OC)c(=O)n1c3ccc(OC(C)C(=O)NCCN4CCOCC4)cc3c3ccnc2c31 (centres undefined)	Pf growth 96h 3.7µM, Pf growth 48h inconclusive
CCc1ccc2[nH]c(=O)c(CN(Cc3ccc(OC)cc3)Cc3nnnn3CCOC)cc2c1	Pf growth 96h inconclusive, Pf growth 48h 1.9µM
S=C(NCc1ccc(Cl)cc1)Nc1ccncc1	Sm TGR inh 35µM, Pf growth 48h 13µM
Cc1ccccc1N(CC(=O)Nc1ccccc1C(=O)NCc1ccco1)S(=O)(=O)c1ccccc1	Pf growth 96h inconclusive, Pf growth 48h inconclusive
CC(=O)Nc1ccc(S(=O)(=O)NCCSCc2ccco2)cc1	Sm TGR inh inconclusive (no result: Pf growth 96h)
COc1ccc(N2CCN(CCCNC(=O)c3nnc(Cc4ccc(F)cc4)o3)CC2)cc1	none (no result: Pf growth 96h, Pf growth 48h, AmpC no deterg, SARS PLP yeast)
O=C(NCCCN1CCCC1=O)Nc1ccc(Br)cc1Cl	Pf growth 96h 10.4µM
COc1cc(/C=C/c2cccc[n+]2C)ccc1OCC(=O)Nc1ccccc1	Pf growth 48h 1µM
CN(C(=S)Nc1ccccc1F)C1(c2ccccc2Cl)CCCCC1=O (centres undefined)	Pf growth 96h inconclusive, AmpC inh detg inconclusive, Pf growth 48h 10µM
Fc1cccc(NC(=S)NCCN2CCOCC2)c1	none
Cc1ccc2c(c1)C=CC(C#N)N2C(=O)c1ccccc1 (centres undefined)	SARS PLP yeast 11.2µM
COCCC(=O)N1CCC(n2nccc2NC(=O)CCc2ccccc2)CC1	none
Cc1ccc(C)c(CN2C(=O)c3ccccc3S(=O)(=O)c3ccc(C(=O)N(C)C4CCCCC4)cc32)c1	none (no result: Pf growth 96h, Pf growth 48h, AmpC no deterg, SARS PLP yeast)
CC(=O)c1cccc(N(CC(=O)N2CCCCC2)S(C)(=O)=O)c1	Pf growth 96h inconclusive (no result: Pf growth 48h)
Cn1c(SCC(=O)Nc2ccc(F)cc2F)nnc1-c1cccnc1	Pf growth 96h inconclusive, AmpC inh detg inconclusive, AmpC no deterg 0.316µM
CCOc1cc(NC(=O)C2CC2)c(OCC)cc1NC(=O)c1cc(OC)c(OC)c(OC)c1	none
Cc1ccccc1-c1nnc(NC(=O)c2ccc(N3C(=O)CCC3=O)cc2)s1	Pf growth 96h 9.3µM, AmpC inh detg inconclusive
COc1ccc2[nH]c(=O)c(CN(Cc3ccccc3)Cc3nnnn3CC3CCCO3)cc2c1 (centres undefined)	none
CCOCCCn1c(=O)c2ccccc2n2c(=S)[nH]nc12	none
O=c1[nH]c2cc3c(cc2cc1CN(CCO)S(=O)(=O)c1ccccc1Cl)OCCO3	Pf growth 96h 0.657µM, AmpC inh detg inconclusive (no result: Pf growth 48h)
COc1ccc(CC2C(=O)N(C)C(=O)N(C)C2=O)c(OC)c1	Sm TGR inh inconclusive (no result: Pf growth 96h)
CCC(=O)Nc1ccc(NC(=S)NC(=O)/C=C/c2ccco2)cc1	Sm TGR inh 28µM
N#Cc1cc2c(nc1SCC(=O)Nc1ccc(Cl)cc1)C1CCN2CC1	AmpC inh detg inconclusive, Pf growth 48h 13µM, SARS PLP yeast inconclusive
CCCCN(C)C(=O)CSc1nc(NCc2ccc(OC)cc2)c2ccccc2n1	Pf growth 96h 2.3µM, AmpC inh detg inconclusive, Pf growth 48h 10µM
COCCOC(=O)C1=C(C)NC(=O)NC1c1cn(-c2ccccc2)nc1-c1ccccc1 (centres undefined)	none (no result: Pf growth 96h, Pf growth 48h, AmpC no deterg, SARS PLP yeast)
COc1ccc(NC(=O)C(=O)NCCc2ccc(OC)c(OC)c2)c(OC)c1	none (no result: Pf growth 96h, Pf growth 48h, AmpC no deterg, SARS PLP yeast)
Cc1ccc(C(=O)N2CCN(S(=O)(=O)c3ccc(Br)cc3)CC2)o1	Pf growth 96h inconclusive, AmpC inh detg inconclusive, Pf growth 48h 6.57µM
Cc1ccc(C(=O)Nc2nc(-c3ccccn3)cs2)o1	Pf growth 96h 2.33µM, Pf growth 48h 4.15µM
CSc1ccc(CN2CCN(Cc3ccccc3)C(CCO)C2)cc1 (centres undefined)	Pf growth 96h 12µM
Cc1cccc(-c2nnc(NC(=O)c3ccc(N4C(=O)CCC4=O)cc3)s2)c1	Pf growth 96h 4.7µM, AmpC inh detg inconclusive, Pf growth 48h inconclusive
CN(C)C/C=C(/c1ccc(Br)cc1)c1cccnc1	Pf growth 96h 15µM, Pf growth 48h 12µM (no result: Sm TGR inh, AmpC inh detg, AmpC no deterg, SARS PLP yeast)
CC(=O)N=c1c(C#N)cc2c(=O)n3cccc(C)c3nc2n1Cc1ccco1	Pf growth 96h inconclusive, Sm TGR inh 28µM
CCN(CC(=O)N1CCOCC1)S(=O)(=O)c1ccc(F)cc1	none
Cc1ccc(C(CC(=O)N2CCOCC2)c2ccco2)cc1 (centres undefined)	Sm TGR inh 28.2µM, Pf growth 48h inconclusive (no result: Pf growth 96h)
Cc1ccc(OCc2ccc(C(=O)NCc3cccnc3)cc2)cc1C	none (no result: Sm TGR inh)
Oc1ccc2c(c1)C1CCCC1(N1CCOCC1)O2 (centres undefined)	Pf growth 96h inconclusive, Sm TGR inh 28µM
COc1ccc(NS(=O)(=O)c2cccc(C(=O)NNC(=O)c3cncc(Br)c3)c2)cc1	none
CN(C)c1ccc(NC(=S)NC(=O)/C=C/c2ccc(Cl)cc2)cc1	none

Assay outcomes from PubChem.
